{"source": "PubChem BioAssay (Tox21)", "note": "Records with an inconclusive call do not appear. Unmarked numbers belong to inactive results. Calls of active or inactive are those of the source. Calls follow the shape of the full dose curve. % is scaled to controls: 0 for no effect and ±100 for the full control effect; potency is read from the fitted curve at half-maximal effect."}
{"target": "Thyrotropin receptor (Homo sapiens) (UniProt P16473)", "sequence (P16473 whole entry, looked up)": "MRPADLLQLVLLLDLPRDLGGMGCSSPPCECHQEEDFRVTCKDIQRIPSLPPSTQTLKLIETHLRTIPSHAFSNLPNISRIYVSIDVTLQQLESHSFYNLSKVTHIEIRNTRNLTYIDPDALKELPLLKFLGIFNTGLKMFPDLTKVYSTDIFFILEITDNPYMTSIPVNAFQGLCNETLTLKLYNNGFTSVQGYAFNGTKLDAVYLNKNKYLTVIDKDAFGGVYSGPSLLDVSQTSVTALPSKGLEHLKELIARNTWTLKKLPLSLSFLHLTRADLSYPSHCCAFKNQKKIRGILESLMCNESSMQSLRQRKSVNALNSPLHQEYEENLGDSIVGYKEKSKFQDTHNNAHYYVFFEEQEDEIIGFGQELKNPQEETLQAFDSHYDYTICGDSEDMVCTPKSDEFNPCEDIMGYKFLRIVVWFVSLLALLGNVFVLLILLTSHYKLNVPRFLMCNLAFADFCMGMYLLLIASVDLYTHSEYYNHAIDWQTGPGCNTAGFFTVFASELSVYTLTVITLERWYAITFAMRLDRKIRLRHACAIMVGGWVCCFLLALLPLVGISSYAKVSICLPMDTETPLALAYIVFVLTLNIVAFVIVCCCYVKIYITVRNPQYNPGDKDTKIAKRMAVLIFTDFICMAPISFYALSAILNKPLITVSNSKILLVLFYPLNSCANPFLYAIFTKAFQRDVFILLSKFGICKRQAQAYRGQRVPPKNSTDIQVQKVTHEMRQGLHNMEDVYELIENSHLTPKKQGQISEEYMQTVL", "assay": "qHTS assay to identify small molecule antagonists of the thyroid stimulating hormone receptor (TSHR) signaling pathway (AID 1259385); also: nearly all actives have a fitted effect of over 20% in size", "conditions": "TSHR-HEK293 cAMP HTRF, TSH-stimulated antagonist mode; series mostly up to 92.4 µM; activity change, negative = inhibition: at the top concentration", "text": "U.S. Tox21 Program National Center for Advancing Translational Sciences [NCATS] NIH Chemical Genomics Center [NCGC] U.S. Environmental Protection Agency [EPA] National Institutes of Environmental Health Sciences [NIEHS] National Toxicology Program [NTP] U.S. Food and Drug Administration [FDA] Tox21 Assay Overview: TSHR is the receptor for thyrotropin (thyroid stimulating hormone or TSH), a member of the glycoprotein hormone family. TSH is released by the anterior pituitary gland and is the main regulator of thyroid gland growth and development. Upon binding circulating thyrotropin, a G-protein signal cascade activates adenylyl cyclase and […] cAMP concentration is increased. cAMP is a key second messenger involved extensively in cellular signal transduction pathways associated with the majority of G-protein coupled receptors (GPCRs). The activation of these GPCRs by neurotransmitters, lipids, nucleotides, peptides and hormones results in the activation or the inhibition of plasma membrane-bound adenylate cyclase through heterotrimeric G-proteins. A cell-based TSHR assay can be used to screen chemical compounds that modulate TSHR either in agonist or antagonist mode.\nTox21 Assay Protocol Summary: TSHR-Hek293 cells were dispensed at 800 cells/4uL/well in 1536-well white plates using a Multidrop dispenser. After the assay plates were incubated at a 37C/5% CO2 incubator for 18 hrs, 23 nL of compounds dissolved in DMSO, positive controls or DMSO only was transferred to the assay plate by a pin tool, followed by 1 ul medium containing Ro20-1724. For the antagonist mode screening, 1 uL of TSH was added on the top of the cell/compound mixtures to achieve a final agonist concentration of 1.5 ng/mL. After 30 min of incubation at room temperature, 2.5 ul/well of cAMP-d2 and 2.5 ul/well of anti-cAMP-cryptate were added respectively into the assay plates using a Flying Reagent Dispenser. The plates were incubated at room temperature for 1 hr. The fluorescence intensity in the plates was measured using an Envision plate reader. Each test compound was measured at 15 concentrations and in triplicates."}
{"smiles": "O=S(=O)(O)C(F)(F)C(F)(F)C(F)(F)C(F)(F)C(F)(F)C(F)(F)F", "activity change, negative = inhibition": "-1.14%"}
{"smiles": "O=C(Nc1ccccc1)c1ccccc1I", "activity change, negative = inhibition": "-0.183%"}
{"smiles": "CC(C)CC#N", "activity change, negative = inhibition": "0.85%"}
{"smiles": "O=C1c2ccccc2C(=O)c2ccccc21", "activity change, negative = inhibition": "-0.629% [at 19 µM]"}
{"smiles": "CCC(Cl)[N+](=O)[O-]", "note": "(stereo not given)", "activity change, negative = inhibition": "2.53%"}
{"smiles": "CS(=O)(=O)c1cc(C(F)(F)F)ccc1C(=O)c1cnoc1C1CC1", "activity change, negative = inhibition": "-0.128%"}
{"smiles": "CNCC(=O)c1ccc(O)c(O)c1", "activity change, negative = inhibition": "5.63% [at 42.5 µM]"}
{"smiles": "Fc1ccc(C2(Cn3cncn3)OC2c2ccccc2Cl)cc1", "note": "(stereo not given)", "activity change, negative = inhibition": "-6.08%"}
{"smiles": "CC(C)COP(=O)(OCC(C)C)OCC(C)C", "activity change, negative = inhibition": "-7.97%"}
{"smiles": "COP(=S)(OC)Oc1c(Cl)cc(C)cc1Cl", "Potency": "54.5 µM (active)"}
{"smiles": "CCOC(=O)CP(=O)(OCC)OCC", "activity change, negative = inhibition": "-0.225%"}
{"smiles": "O=[N+]([O-])c1ccc2c3c(cccc13)CC2", "activity change, negative = inhibition": "-0.479%"}
{"smiles": "Cc1cc(C)c(C(=O)P(=O)(C(=O)c2c(C)cc(C)cc2C)c2ccccc2)c(C)c1", "activity change, negative = inhibition": "1.37%"}
{"smiles": "COC(=O)C(c1ccccc1)C1CCCCN1", "note": "(stereo not given)", "activity change, negative = inhibition": "2.6%"}
{"smiles": "CNC(=O)O/N=C(\\C)SC", "activity change, negative = inhibition": "0.0756%"}
{"smiles": "N#CCNCC#N", "activity change, negative = inhibition": "0.532%"}
{"smiles": "CC(Cl)(Cl)[N+](=O)[O-]", "activity change, negative = inhibition": "-0.443%"}
{"smiles": "CC1=NNC(=O)N(/N=C/c2cccnc2)C1", "activity change, negative = inhibition": "-2.33%"}
{"smiles": "COc1cc(C[C@@H](C)N)c(OC)cc1C", "activity change, negative = inhibition": "2.13%"}
{"smiles": "CC1=C(C(=O)Nc2ccccc2)S(=O)(=O)CCO1", "activity change, negative = inhibition": "2.25%"}
{"smiles": "CC1=C(C(=O)O)N2C(=O)[C@@H](N)[C@H]2SC1", "activity change, negative = inhibition": "2.26% [at 19 µM]"}
{"smiles": "O=C(O)c1ccc2[nH]cc(CCCCN3CC=C(c4ccccc4)CC3)c2c1", "activity change, negative = inhibition": "0.489% [at 42.5 µM]"}
{"smiles": "CCCSC(=O)Cl", "activity change, negative = inhibition": "-1.66%"}
{"smiles": "Nc1cnn(-c2ccccc2)c(=O)c1Cl", "activity change, negative = inhibition": "-0.865%"}
{"smiles": "O=C(CCN1CC1)OCC(CO)(COC(=O)CCN1CC1)COC(=O)CCN1CC1", "activity change, negative = inhibition": "1.42%"}
{"smiles": "CC(C)(C)OC(=O)c1ncn2c1[C@@H]1CCCN1C(=O)c1c(Br)cccc1-2", "activity change, negative = inhibition": "0.309% [at 42.5 µM]"}
{"smiles": "CCCCCCBr", "activity change, negative = inhibition": "0.888%"}
{"smiles": "OC(Cn1cncn1)(c1ccc(F)cc1)c1ccccc1F", "note": "(stereo not given)", "activity change, negative = inhibition": "-2.1%"}
{"smiles": "NC(=O)O", "activity change, negative = inhibition": "-2.59%"}
{"smiles": "Cc1ncsc1CCCl", "activity change, negative = inhibition": "0.647% [at 42.5 µM]"}
{"smiles": "CC1COC2(c3ccccc3Cl)c3cc(Cl)ccc3NC(=O)CN12", "note": "(stereo not given)", "activity change, negative = inhibition": "-8.17% [at 42.5 µM]"}
{"smiles": "O=C1OC(CCN2CCCCC2)OC1(c1ccccc1)c1ccccc1", "note": "(stereo not given)", "activity change, negative = inhibition": "-2.53% [at 42.5 µM]"}
{"smiles": "CSc1nc(N=[N+]=[N-])nc(NC(C)C)n1", "activity change, negative = inhibition": "-0.257%"}
{"smiles": "CC(C)NCC(O)c1ccc(N)c(C#N)c1", "note": "(stereo not given)", "activity change, negative = inhibition": "1.9% [at 42.5 µM]"}
{"smiles": "CN1CCN(C(=O)O[C@H]2c3nccnc3C(=O)N2c2ccc(Cl)cn2)CC1", "activity change, negative = inhibition": "-0.11% [at 42.5 µM]"}
{"smiles": "O=C1OC(=O)C2C1C1(Cl)C(Cl)=C(Cl)C2(Cl)C1(Cl)Cl", "note": "(stereo not given)", "activity change, negative = inhibition": "-0.967%"}
{"smiles": "Cc1ncc2n1-c1ccc(Cl)cc1C(c1ccccc1F)=NC2", "activity change, negative = inhibition": "-5.67% [at 42.5 µM]"}
{"smiles": "C=CC1CC=CCC1", "note": "(stereo not given)", "activity change, negative = inhibition": "1.06%"}
{"smiles": "OC(c1ccccc1)(c1ccccc1)C1CCNCC1", "activity change, negative = inhibition": "-0.869% [at 42.5 µM]"}
{"smiles": "c1coc(-c2nc3ccccc3[nH]2)c1", "activity change, negative = inhibition": "1.93%"}
